According to PubChem BioAssay (NCI):
This is part of a sample that, as a whole, favours compounds with a hit. Of some 79,000 tested, about 15% had one in any assay. Activity calls are given as the source filed them. Cut-off read from the data, not from the text of the source: active = growth inhibition above about 70%; inactive = the rest.

Test: NCI Yeast Anticancer Drug Screen. Data for the rad50EPP+ strain (AID 151);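 note: 0% = growth of vehicle-treated control cultures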
Conditions: S. cerevisiae rad50 mutant strain, active compounds read high
Protocol: Growth inhibition of yeast strains with defined genetic alterations is measured as a screen for potential anti-cancer activity. Selected strains with alterations in DNA damage repair or cell cycle control were exposed to compounds and growth inhibition was measured relative to vehicle treated controls. The strain used in this assay is rad50EPP+

Measured: growth inhibition

CC(Cc1ccccc1)N(C)Cc1nc(C2CCC([N+](=O)[O-])O2)no1 (stereo not given)
inactive: at 1.2 µM 5% | at 3.7 µM 14% | at 11.0 µM 27% | at 33.0 µM 44% | at 100.0 µM 42%

CC1CCC2(NC1)OC1CC3C4CCC5CC(OC6OC(CO)C(OC7OC(CO)C(O)C(OC8OCC(O)C(O)C8O)C7OC7OC(CO)C(O)C(O)C7O)C(O)C6O)CCC5(C)C4CCC3(C)C1C2C (stereo not given)
inactive: at 1.2 µM 21% | at 3.7 µM 3% | at 11.0 µM 8% | at 33.0 µM 13% | at 100.0 µM 27%

COC(COC(=O)N1CCN(C=O)CC1)C1=C(N2CC2)C(=O)C(C)=C(N2CC2)C1=O (stereo not given)
inactive: at 1.2 µM -44% | at 3.7 µM -38% | at 11.0 µM -35% | at 33.0 µM -8% | at 100.0 µM -5%

NCCc1ccc(OCc2ccccc2)c(OCc2ccccc2)c1
active: at 100.0 µM 83%
inactive: at 1.2 µM -15% | at 3.7 µM -9% | at 11.0 µM -19% | at 33.0 µM 11%

Nc1nc(-c2ccccc2)c(-c2ccccc2)[se]1
inactive: at 1.2 µM -1% | at 3.7 µM 7% | at 11.0 µM 9% | at 33.0 µM 18% | at 100.0 µM 25%

Cc1ccc2c(c1N)C(=O)c1ccccc1C2=O
active: at 33.0 µM 78% | at 100.0 µM 76%
inactive: at 1.2 µM 22% | at 3.7 µM 45% | at 11.0 µM 69%

C=C[C@H]1CN2CC[C@H]1C[C@@H]2[C@@H](O)c1ccnc2ccccc12
inactive: at 1.2 µM -1% | at 3.7 µM 0% | at 11.0 µM -2% | at 33.0 µM -3% | at 100.0 µM -3%

c1ccc(N=c2nc(N3CCOCC3)ss2)cc1
inactive: at 1.2 µM -5% | at 3.7 µM 2% | at 11.0 µM 19% | at 33.0 µM 56%
active: at 100.0 µM 99%
